{
  "source": "PubChem BioAssay AID1421",
  "about": "(Emory University Molecular Libraries Screening Center, 2008)",
  "note": "Among all 1,300 compounds or so, about 140 (11%) were called active. The rule behind the calls is not given here. Not all results are given here. Potency and affinity values are given separately.",
  "data": [
    {"target": "Prostaglandin E2 receptor EP2 subtype (Homo sapiens) (UniProt P43116)", "sequence (P43116 whole entry, looked up)": "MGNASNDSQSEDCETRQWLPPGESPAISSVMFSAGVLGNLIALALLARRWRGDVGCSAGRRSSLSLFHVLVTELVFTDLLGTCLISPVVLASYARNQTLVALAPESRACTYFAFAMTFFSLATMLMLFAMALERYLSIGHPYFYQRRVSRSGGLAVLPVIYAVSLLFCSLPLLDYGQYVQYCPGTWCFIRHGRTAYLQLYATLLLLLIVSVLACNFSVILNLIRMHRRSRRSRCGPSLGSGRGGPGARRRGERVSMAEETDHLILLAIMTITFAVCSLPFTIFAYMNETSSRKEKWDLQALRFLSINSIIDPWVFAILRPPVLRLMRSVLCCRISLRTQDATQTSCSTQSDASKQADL", "test": "EP2 receptor modulators, dose response, cell-based, human EP2, PGE2 EC50 shift (AID 1421)", "settings": "EP2-expressing cells, PGE2 EC50 shift by compound; at 20 µM", "values": [
      {"smiles": "CC(=O)N1N=C2/C(=C/c3ccccc3)CCCC2C1c1ccccc1", "note": "(centres undefined)", "PGE2 EC50 with compound": "0.44 nM (inactive)"},
      {"smiles": "CCN=C1S/C(=C\\c2ccc(O)c(OCC)c2)C(=O)N1CC", "PGE2 EC50 with compound": "0.39 nM (inactive)"},
      {"smiles": "CCCCOP(=O)(OCCCC)C(Nc1ccccc1)c1ccc2c(c1)OCO2", "note": "(centres undefined)", "PGE2 EC50 with compound": "0.36 nM (inactive)"},
      {"smiles": "CC(C)N(CCNC(=O)c1oc(=O)c2ccccc2c1-c1ccccc1)Cc1ccco1", "PGE2 EC50 with compound": "0.81 nM (inactive)"},
      {"smiles": "C/C(=N\\N(Cc1ccccc1)c1ccccc1)c1cccnc1", "PGE2 EC50 with compound": "0.37 nM (inactive)"},
      {"smiles": "Oc1ccc(/C=N/N(Cc2ccccc2)c2ccccc2)cc1", "PGE2 EC50 with compound": "0.73 nM (inactive)"},
      {"smiles": "c1ccc(-c2ccccc2-c2nc(-c3cccnc3)no2)cc1", "PGE2 EC50 with compound": "0.05 nM (inactive)"},
      {"smiles": "Cc1scc(-c2n[nH]c(=S)n2Cc2ccccc2)c1C", "PGE2 EC50 with compound": "0.54 nM (inactive)"},
      {"smiles": "COc1ccc(N2CCN(c3nc4c(c(=O)n(C)c(=O)n4C)n3Cc3ccccc3)CC2)cc1", "PGE2 EC50 with compound": "0.9 nM (inactive)"},
      {"smiles": "Cc1cc(NC(=O)C2=C(O)c3ccccc3S(=O)(=O)N2C)no1", "PGE2 EC50 with compound": "0.77 nM (inactive)"},
      {"smiles": "Cc1ccccc1NC1=C(C(=O)c2ccccc2)N(C)S(=O)(=O)c2ccccc21", "PGE2 EC50 with compound": "0.78 nM (inactive)"},
      {"smiles": "CCOC(=O)CC(=O)CSc1nc(-c2ccc3c(c2)OCO3)cc(C(F)(F)F)c1C#N", "PGE2 EC50 with compound": "1.22 nM (inactive)"},
      {"smiles": "Cc1noc(C)c1CSc1nc2ccccc2c(=O)n1-c1ccc(Cl)cc1", "PGE2 EC50 with compound": "0.51 nM (inactive)"},
      {"smiles": "Cc1noc(C)c1CSc1nc2ccccc2c(=O)n1-c1ccc(F)cc1F", "PGE2 EC50 with compound": "0.51 nM (inactive)"},
      {"smiles": "CSc1nc(Oc2ccccc2)c2sccc2n1", "PGE2 EC50 with compound": "0.62 nM (inactive)"},
      {"smiles": "CCOC(=O)n1c(=O)n(Cc2ccc(Cl)c(Cl)c2)c2ccccc21", "PGE2 EC50 with compound": "0.31 nM (inactive)"},
      {"smiles": "COC(=O)c1cc(Br)c(=O)n(-c2nccs2)c1", "PGE2 EC50 with compound": "17 nM (inactive)"},
      {"smiles": "C=C(C)COc1ccc2c(c1)CC[C@@H]1[C@H]3C/C(=N/O)C(=O)[C@]3(C)CC[C@@H]21", "PGE2 EC50 with compound": "0.41 nM (inactive)"},
      {"smiles": "Cc1cccc(OC(=O)c2sc(Cl)nc2C)c1", "PGE2 EC50 with compound": "0.61 nM (inactive)"},
      {"smiles": "Cc1noc(C)c1CSc1ncnc2sc(C)c(C)c12", "PGE2 EC50 with compound": "0.35 nM (inactive)"},
      {"smiles": "O=C(Nc1ccc2c(c1)OCO2)c1cccc2c1C(=O)N(C1CCCCC1)C2", "PGE2 EC50 with compound": "0.58 nM (inactive)"},
      {"smiles": "CCOP(=O)(OCC)c1nc(-c2cccc3ccccc23)oc1N1CCCCC1", "PGE2 EC50 with compound": "0.42 nM (inactive)"},
      {"smiles": "CCc1nc(N2CCC(C)CC2)c2oc3ccccc3c2n1", "PGE2 EC50 with compound": "0.32 nM (inactive)"},
      {"smiles": "O=C(c1ccc2c(c1)OCO2)N(Cc1cccs1)C1(C(=O)NC2CCCCC2)CCCCC1", "PGE2 EC50 with compound": "0.42 nM (inactive)"},
      {"smiles": "O=C(COc1ccc(Br)cc1)Nc1ccc(-c2nnc(-c3ccco3)o2)cc1", "PGE2 EC50 with compound": "0.53 nM (inactive)"},
      {"smiles": "Cc1ccc2nc(N3CCC(C(=O)O)CC3)nc(-c3ccccc3)c2c1", "PGE2 EC50 with compound": "0.5 nM (inactive)"},
      {"smiles": "Cc1ccc(-n2c(Cc3cccc4ccccc34)n[nH]c2=S)c(C)c1", "PGE2 EC50 with compound": "0.39 nM (inactive)"},
      {"smiles": "CN(C)Cc1ccccc1Sc1cccc2ccccc12", "PGE2 EC50 with compound": "0.37 nM (inactive)"},
      {"smiles": "Cc1ccnc(SCC(=O)n2c3c(c4ccccc42)CC(C)CC3)n1", "note": "(centres undefined)", "PGE2 EC50 with compound": "0.26 nM (inactive)"},
      {"smiles": "COc1ccccc1-c1nnc(SCC(=O)c2ccc(C3CCCCC3)cc2)n1Cc1ccco1", "PGE2 EC50 with compound": "0.46 nM (inactive)"},
      {"smiles": "O=C(CN1CCN(Cc2ccccc2)CC1)Nc1ccccc1-c1ccccc1", "PGE2 EC50 with compound": "0.83 nM (inactive)"},
      {"smiles": "CCOC(=O)C1=NN(c2cccc(C)c2)C2(S1)SC(C(C)=O)=C(C)N2c1ccccc1", "note": "(centres undefined)", "PGE2 EC50 with compound": "0.51 nM (inactive)"},
      {"smiles": "Cc1ccccc1-n1c(Cn2c(=O)sc3ccccc32)nnc1SCC(=O)N1CCCC1", "PGE2 EC50 with compound": "0.82 nM (inactive)"},
      {"smiles": "Cc1cc(C)c2nc(N3CCCN(C(=O)c4ccco4)CC3)c(C#N)cc2c1", "PGE2 EC50 with compound": "0.66 nM (inactive)"},
      {"smiles": "COc1ccc(C2CC(c3cccs3)=NN2C(=O)c2ccc(Br)o2)cc1", "note": "(centres undefined)", "PGE2 EC50 with compound": "0.71 nM (inactive)"},
      {"smiles": "O=C1C2C3c4ccccc4C(c4ccccc43)C2c2nc3ccccc3n21", "note": "(centres undefined)", "PGE2 EC50 with compound": "0.5 nM (inactive)"},
      {"smiles": "COc1cc(C)c(NC(c2ccccc2)c2ccccc2)cc1OC", "PGE2 EC50 with compound": "0.74 nM (inactive)"},
      {"smiles": "c1ccc(-c2csc3ncnc(N4CCc5ccccc5C4)c23)cc1", "PGE2 EC50 with compound": "0.28 nM (inactive)"},
      {"smiles": "CCOC(=O)C(Cc1ccccc1)(NC(C)=O)C(=O)OCC", "PGE2 EC50 with compound": "1.39 nM (inactive)"},
      {"smiles": "O=C(O)CCCCCCCCCCCc1ccccc1", "PGE2 EC50 with compound": "0.7 nM (inactive)"},
      {"smiles": "O=c1c(O)c(-c2ccccc2)oc2ccc3occc3c12", "PGE2 EC50 with compound": "0.43 nM (inactive)"},
      {"smiles": "CCCCc1ccc(-n2c(Cc3cccs3)n[nH]c2=S)cc1", "PGE2 EC50 with compound": "0.6 nM (inactive)"},
      {"smiles": "CCCCc1n[nH]c(=S)n1Cc1ccc(Cl)cc1", "PGE2 EC50 with compound": "0.62 nM (inactive)"},
      {"smiles": "Cc1sc2ncnc(N(C)Cc3cccs3)c2c1C", "PGE2 EC50 with compound": "0.78 nM (inactive)"},
      {"smiles": "Cc1onc(-c2ccccc2)c1C(=O)N(Cc1ccco1)Cc1cccs1", "PGE2 EC50 with compound": "0.49 nM (inactive)"},
      {"smiles": "COc1cccc2[nH]c3c(N4CCCCC4)ncnc3c12", "PGE2 EC50 with compound": "54.6 nM (inactive)"},
      {"smiles": "O=C(c1cc2sccc2n1Cc1ccc(F)cc1)N1CCCc2ccccc21", "PGE2 EC50 with compound": "0.27 nM (inactive)"},
      {"smiles": "Cc1ccc(-c2nc3ccccc3nc2Cl)cc1", "PGE2 EC50 with compound": "0.45 nM (inactive)"},
      {"smiles": "CCOC(=O)c1c(NC(=O)CSC(=S)N(C)C)sc(C)c1C", "PGE2 EC50 with compound": "0.55 nM (inactive)"},
      {"smiles": "CCCOP(=O)(OCCC)C(Nc1cccc(C(F)(F)F)c1)c1ccc(C)cc1", "note": "(centres undefined)", "PGE2 EC50 with compound": "0.23 nM (inactive)"},
      {"smiles": "CCOP(=O)(OCC)c1nc(-c2cccc3ccccc23)oc1NCc1ccccc1", "PGE2 EC50 with compound": "0.31 nM (inactive)"},
      {"smiles": "CCOP(=O)(OCC)c1nc(-c2cccc3ccccc23)oc1NCCc1ccc(OC)cc1", "PGE2 EC50 with compound": "0.72 nM (inactive)"},
      {"smiles": "CCOC(=O)c1c(NC(=O)CN2C(=O)NC3(CCCCCC3)C2=O)sc(C)c1-c1ccc(C)cc1", "PGE2 EC50 with compound": "0.74 nM (inactive)"},
      {"smiles": "CCOP(=O)(OCC)c1nc(-c2ccc(C)cc2)oc1NCc1ccccc1", "PGE2 EC50 with compound": "0.46 nM (inactive)"},
      {"smiles": "Cc1ccccc1Nc1c(-c2ccccn2)nc2ccccn12", "PGE2 EC50 with compound": "0.67 nM (inactive)"},
      {"smiles": "COC(=O)c1cc2ccsc2n1Cc1ccccc1F", "PGE2 EC50 with compound": "0.49 nM (inactive)"},
      {"smiles": "CSc1nc(Sc2ccccc2Cl)c2ccccc2n1", "PGE2 EC50 with compound": "0.41 nM (inactive)"},
      {"smiles": "CCOC(=O)c1ccccc1NC(=O)CSc1ncc(C(=O)OCC)c(N)n1", "PGE2 EC50 with compound": "0.55 nM (inactive)"},
      {"smiles": "Cc1ccc(S(=O)(=O)n2c3ccc(F)cc3c3nc(C)sc32)cc1", "PGE2 EC50 with compound": "0.2 nM (inactive)"}
    ]}
  ]
}
